# This excerpt belongs to a sample that is enriched for hits.
# TTR transcr act – increases transthyretin transcription | SH-SY5Y TTR promoter Gaussia luciferase, luminescence; 100% = recombinant luciferase protein wells | activation, % at 16.7 µM | actives 1.3% (n = 92,000);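 active means activation above the mean of all tested compounds plus 3 SD, cut at about 9.5% in these data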;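 further: cells exposed to compounds for one day before reading; 0% = median of all test compound wells on the plate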
# HuH7 TTR inh – HuH7 TTR transcription inhibition, counter-screen. actives 4% (n = 1,100). HuH7 TTR promoter-Gaussia luciferase reporter, luminescence. shares compounds with TTR transcr act. inhibition, % at 16.7 µM;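 active means average inhibition above the solvent-only control wells' mean plus 3 SD, cut at about 15% in these data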;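 further: 0% = cells with DMSO only and 100% = cells with inhibitor control FD; inhibitors lower well luminescence so higher value means more inhibition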
# TTR up confirm – confirmation of human transthyretin transcription activators | SHSY5Y TTR promoter Gaussia luciferase, luminescence; 100% = purified Lucia enzyme wells, no cells | activation, % at 16.7 µM | 1,100 tested, under 10 active | shares compounds with TTR transcr act;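 active means mean activation above a set limit taken from the earlier primary screen, cut at about 11% in these data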;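 further: 0% = DMSO-treated cells and 100% = recombinant Lucia luciferase without cells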
# An asterisk follows results filed as active.
SMILES,TTR transcr act,others
COc1ccc(CC(=O)C2C(=O)N(C)c3ccccc32)cc1OC (stereo not given),3,
O=P(Oc1ccccc1)(N1CCOCC1)N1CCOCC1,-1,
COCCO[C@H]1CCC2C3CC=C4C[C@@H](O)CC[C@]4(C)C3CC[C@@]21C (stereo not given in full),0,
CCOc1nc(NC(C)C)nc(N2CC3CC(C2)c2cccc(=O)n2C3)n1 (stereo not given),1,
COc1cccc(C(=O)C2CCCN(Cc3cccc(C)n3)C2)c1 (stereo not given),3,
O=C(Cc1ccc(Br)cc1)N1CCN(Cc2ccccc2)CC1,11*,
C[C@]12CCC3C(CC[C@H]4C[C@H](O)CC[C@]34C)C1C[C@H](O)[C@H]2O (stereo not given in full),-2,
O=c1[nH]c(=S)n(-c2ccc(Cl)cc2)c(O)c1C=Nc1ccc(N2CCOCC2)cc1,-2,
O=C(Cc1ccccc1)N1CCN(CCCc2ccccc2)CC1,0,
CP(=O)(Nc1ccc(Cl)cc1)c1nc2c(s1)CCCC2 (stereo not given),-2,
Brc1ccc2c(c1)CN(CC1CCCCC1)Cc1cnnn1-2,27*,HuH7 TTR inh=-8;TTR up confirm=0
CC(=O)C1CCC2C3CCC4CC(O)CCC4(C)C3C(O)CC12C (stereo not given),-1,
Cn1c(O)c(/C=C2\C=Nc3ccccc32)c(=O)n(C)c1=O,0,
CN1CCN(c2nc([N+](=O)[O-])nn2C)CC1,1,
COC(=O)C1=C(c2ccc(F)cc2F)C[C@@H]2CC[C@H]1N2C(=O)NC1Cc2ccccc2C1,-2,
ClCCN1CCSCC1,1,
COc1cccc(C(=O)C2CCCN(Cc3ccc(F)cc3)C2)c1 (stereo not given),2,
O=P(/C(=N/O)N1CCOCC1)(N1CCOCC1)N1CCOCC1,12*,HuH7 TTR inh=-10;TTR up confirm=-1
COc1ccccc1-n1c(O)c(/C=N/NC(=S)Nc2ccccc2)c(=O)[nH]c1=S,14*,HuH7 TTR inh=-12;TTR up confirm=0
CNC1(c2ccccc2Cl)CCCCC1=O (stereo not given),16*,HuH7 TTR inh=-3;TTR up confirm=-1
CCOc1cc2c(cc1OCC)-n1cccc1C(c1cc(OC)ccc1F)NC2 (stereo not given),-1,
CCC12CCN(CC3(O)CC3)C(Cc3ccc(O)cc31)C2(C)C (stereo not given),4,
O=c1[nH]c(=S)n(C2CC2)c(O)c1C=NCCc1ccccc1,2,
O=CC(Cl)P(=O)(N1CCOCC1)N1CCOCC1 (stereo not given),1,
Cn1c(O)c(/C=C2\N=c3ccccc3=C2CCNC(=S)NC2CC2)c(=O)n(C)c1=O,13*,HuH7 TTR inh=17*;TTR up confirm=0
SMILES,TTR transcr act,others
Cc1ccc(-n2c(O)c(/C=N/N3CCOCC3)c(=O)[nH]c2=S)cc1,10*,HuH7 TTR inh=10;TTR up confirm=0
Cc1ccc(CC(=O)N2CCN(Cc3ccccc3)CC2)cc1,-1,
COC(=O)C1C(c2ccc(F)cc2)CC2CCC1N2C (stereo not given),0,
O=S(=O)(c1ccc(Cl)cc1)N1Cc2cc(Br)ccc2-n2nncc2C1,0,
CCN(CC)CCC(=O)O[C@H]1CC[C@]2(C)C3CC[C@@]4(C)C(CC[C@]4(C)O)C3CC[C@H]2C1 (stereo not given in full),-2,
CCC1CN1P(=O)(Oc1ccc(Cl)cc1)N1CC1CC (stereo not given),4,
O=C(O)C(Cc1cnc[nH]1)NS(=O)(=O)c1ccc(Br)cc1 (stereo not given),2,
COc1cccc(C(=O)C2CCCN(Cc3cnn(C(C)C)c3)C2)c1 (stereo not given),11*,HuH7 TTR inh=-16;TTR up confirm=2
CN(C)CC1CSCCC1(O)c1ccccc1Cl (stereo not given),2,
CCN1CCN(c2nc([N+](=O)[O-])nn2C)CC1,14*,HuH7 TTR inh=-4;TTR up confirm=0
CCn1c(O)c(/C=N/N2CCOCC2)c(=O)n(CC)c1=S,1,
CC1=NNC(=O)C1Br (stereo not given),0,
COc1cccc(-n2c(O)c(C=NCCN3CCNCC3)c(=O)[nH]c2=S)c1,8,
COC(=O)C1=Nc2ccccc2/C1=C\c1c(O)n(C)c(=O)n(C)c1=O,0,
COc1ccc(Cn2c(O)c(/C=N/NC(=O)c3ccccc3)c(=O)[nH]c2=O)cc1,0,
CC1c2ccccc2-n2nncc2CN1CC1CCCCC1 (stereo not given),1,
CC(=O)C1CCC2C3CC(O)C4CC(O)CCC4(C)C3CCC12C (stereo not given),-2,
c1ccc2c(c1)CNCc1cnnn1-2,0,
CC1NC(=O)NC(=O)C1Br (stereo not given),0,
O=C(Cc1ccccc1F)N1CCN(CC(=O)N2CCCC2)CC1,2,
